Laboratory results published in PubChem BioAssay (Tox21).
Activity calls are given as the source filed them. Calls follow the shape of the dose curve; as a rule, active = well fitted curve in the direction sought with a large enough effect in the repeat runs; inconclusive = weak or mixed curves; inactive = flat fitted curve, though single readings scatter. Residues, ends and D or L forms follow the SMILES beside them.

assay: qHTS assay to test for compound auto fluorescence at 535 nm (green) in HEK293 cells (AID 720680); conditions: green autofluorescence 485/535 nm; series mostly up to 46 µM; fluorescence, % of fluorescein: at the top concentration
Source text: U.S. Tox21 Program National Center for Advancing Translational Sciences [NCATS] NIH Chemical Genomics Center [NCGC] U.S. Environmental Protection Agency [EPA] National Institutes of Environmental Health Sciences [NIEHS] National Toxicology Program [NTP] U.S. Food and Drug Administration [FDA] Tox21 Assay Overview: Compound auto fluorescence often interferes with screening of the compound library against various biological targets and signaling pathways. Some of these compounds may have fluorophoric properties. Such properties may interfere with the assay outputs resulting in false positives and/or negatives. To decrease such complications and ensure the compound activities are relevant in terms of biological response, the Tox21 10K compound library was screened for auto fluorescence. From the fluorophores used as reporter signals in our screening assays, the auto fluorescence equivalencies of compounds against three fluorophores have been evaluated: Triamterene, Fluorescein and Rose Bengal sodium for blue, green and red fluorescence, respectively. The fluorescence intensities were measured using Excitation/Emission wavelengths at 405/460nm, 485/535nm and 540/590nm for blue, green and red labels, respectively. This assay includes the green fluorescence data.
Tox21 Assay Protocol Summary: 2,000 HEK293 cells in 5 uL of culture medium containing 10% dialyzed FBS per well were dispensed into black wall/clear bottom 1536-well plates using a Multidrop Combi Dispenser (Thermo Scientific). The assay plates were incubated for 4-5 hr at 37C to allow cell attachment to the well bottom, followed by the transfer of 23 nL compound or DMSO vehicle by a pintool work station (Kalypsys, San Diego, CA). After the assay plates were incubated overnight at 37C and 5% CO2, fluorescence intensities in the assay plates were measured by an Envision (PerkinElmer, Shelton, CT) plate reader using three labels for measuring blue, green and red fluorescence at […] 460, 535 and 590nm respectively.
% is scaled to controls: 0 for no effect and ±100 for the full control effect.

Row | Compound | outcome | fluorescence, % of fluorescein
1 | CO[C@H](C(=O)[C@@H](O)[C@@H](C)O)C1Cc2cc3cc(O[C@H]4C[C@@H](O[C@H]5C[C@@H](O)[C@H](O)[C@@H](C)O5)[C@@H](O)[C@@H](C)O4)c(C)c(O)c3c(O)c2C(=O)[C@H]1O[C@H]1C[C@@H](O[C@H]2C[C@@H](O[C@H]3C[C@](C)(O)[C@H](O)[C@@H](C)O3)[C@H](O)[C@@H](C)O2)[C@H](O)[C@@H](C)O1 (stereo not given in full) | inactive | –
2 | N=C(N)c1ccc(/C=C/c2ccc(C(=N)N)cc2O)cc1 | – | -0.0724% (inactive)
3 | C=C1[C@H](CO)[C@@H](O)C[C@@H]1n1cnc2c(=O)[nH]c(N)nc21 | – | -0.0073% (inactive)
4 | CC(C)[C@H](NC(=O)[C@H](CC(=O)O)NC(=O)[C@H](CCCCN)NC(=O)[C@@H](N)CCCN=C(N)N)C(=O)N[C@@H](Cc1ccc(O)cc1)C(=O)O (H-RKDVY-OH) | – | -0.132% (inactive)
5 | COC(=O)C[C@](O)(CCCC(C)(C)O)C(=O)O[C@@H]1C(OC)=CC23CCCN2CCc2cc4c(cc2[C@H]13)OCO4 (stereo not given in full) | inactive | –
6 | C[C@H](O)CN(C)C | – | -0.0262% (inactive)
7 | C=CC1=C(C(=O)O)N2C(=O)[C@@H](NC(=O)/C(=N\O)c3csc(N)n3)[C@H]2SC1 (stereo in doubt) | inactive | –
8 | C=CCc1cc(S(=O)(=O)c2ccc(O)c(CC=C)c2)ccc1O | – | -0.0228% [at 91.3 µM] (inactive)
9 | O=C(O)[C@H]1CN(C/C=C/P(=O)(O)O)CCN1 | – | 0.0345% (inactive)
10 | Cc1onc(-c2c(F)cccc2Cl)c1C(=O)N[C@@H]1C(=O)N2[C@@H]1SC(C)(C)[C@@H]2C(=O)O | inactive | –
11 | CC(=O)OCC(=O)[C@@]1(O)CC[C@H]2[C@@H]3C[C@H](C)C4=CC(=O)C=C[C@]4(C)[C@H]3[C@@H](O)C[C@@]21C | – | -0.019% (inactive)
12 | CC1=C(/C=C/C(C)=C/C=C/C(C)=C\C(=O)O)C(C)(C)CCC1 | – | 0.157% [at 91.3 µM] (inactive)
13 | O=C(O)/C=C/C(O)c1ccc(Cl)cc1 (stereo not given) | – | 0.0021% (inactive)
14 | Cc1cccc(C)c1NC(=O)C1CCCCN1C (stereo not given) | – | 0.014% (inactive)
15 | COc1ccc2ccccc2c1 | – | -0.146% [at 91.3 µM] (inactive)
16 | CS(=O)(=O)c1ccc([C@@H](O)[C@@H](COC(=O)CN)NC(=O)C(Cl)Cl)cc1 | – | -0.0346% (inactive)
17 | COC1=C(OC)C(=O)C(C/C=C(\C)CC/C=C(\C)CC/C=C(\C)CC/C=C(\C)CC/C=C(\C)CC/C=C(\C)CC/C=C(\C)CC/C=C(\C)CC/C=C(\C)CCC=C(C)C)=C(C)C1=O | inactive | –
18 | CC(CNC(=O)c1cccnc1)NC(=O)c1cccnc1 (stereo not given) | – | 0.0006% (inactive)
19 | CN=C(N)NCCC[C@H](N)C(=O)O | inactive | –
20 | C[C@@H]1C[C@H]2[C@@H]3C[C@H](F)C4=CC(=O)C=C[C@]4(C)[C@@]3(Cl)[C@@H](O)C[C@]2(C)[C@H]1C(=O)COC(=O)C(C)(C)C | – | 0.0939% (inactive)

Row | Compound | outcome | fluorescence, % of fluorescein
21 | O=C(O)[C@@H]1C[C@H](CP(=O)(O)O)CCN1 | – | 0.0941% (inactive)
22 | C[C@@H]1C(=O)NC2=Nc3cccc(Cl)c3CN21 | – | -0.132% (inactive)
23 | CCN1CCCC1CNC(=O)c1cc(S(=O)(=O)CC)ccc1OC (stereo not given) | inactive | –
24 | CC12CCC(C[N+](C)(CCC[N+](C)(C)C)C1)C2(C)C (stereo not given) | – | -0.0282% (inactive)
25 | NC[C@H]1O[C@H](O[C@H]2[C@H](O)[C@@H](O[C@H]3O[C@H](CO)[C@@H](O)[C@H](N)[C@H]3O)[C@H](N)C[C@@H]2N)[C@H](N)C[C@@H]1O | – | 0.0341% [at 18.6 µM] (inactive)
26 | C/C(=C(/CCO)SSCC1CCCO1)N(C=O)Cc1cnc(C)nc1N (stereo not given) | inactive | –
27 | NC(=O)[C@@H]1CCCN1C(=O)[C@H](Cc1cnc[nH]1)NC(=O)[C@@H]1CCC(=O)N1 | – | 0.162% (inactive)
28 | C[C@H](NCCc1ccc(O)cc1)[C@H](O)c1ccc(O)cc1 | – | 0.0308% (inactive)
29 | CC/C(=C(/CC)c1ccc(OP(=O)(O)O)cc1)c1ccc(OP(=O)(O)O)cc1 | – | -0.139% (inactive)
30 | CO/N=C(\C(=O)N[C@@H]1C(=O)N2C(C(=O)[O-])=C(C[n+]3cccc4c3CCC4)CS[C@H]12)c1csc(N)n1 | – | 0.0558% (inactive)
31 | CC[C@H]1OC(=O)[C@H](C)C(=O)[C@H](C)[C@@H](O[C@@H]2O[C@H](C)C[C@H](N(C)C)[C@H]2O)[C@](C)(OC)C[C@@H](C)C(=O)[C@H](C)[C@H]2N(CCCCn3cnc(-c4cccnc4)c3)C(=O)O[C@]12C | inactive | –
32 | NC(=O)[C@@H]1C[C@]2(NC(=O)NC2=O)c2cc(F)ccc2O1 | – | 0.0271% (inactive)
33 | N[C@H](CO)C(=O)O | – | 0.0434% (inactive)
34 | O=C(CCCCCCCCc1cccnc1)N1CCC(C=C(c2ccccc2)c2ccccc2)CC1 | – | -0.0634% [at 91.3 µM] (inactive)
35 | CCOc1ccc([N+](=O)[O-])cc1 | – | 0.002% [at 95.7 µM] (inactive)
36 | CC(=O)N(C)C | inactive | –
37 | CO/N=C(\C(=O)N[C@@H]1C(=O)N2C(C(=O)O)=C(COC(C)=O)CS[C@H]12)c1csc(N)n1 (stereo in doubt) | – | 0.0606% (inactive)
38 | CC[C@H]1OC(=O)C[C@@H](O)[C@H](C)[C@@H](O[C@@H]2O[C@H](C)[C@@H](O[C@H]3C[C@@](C)(O)[C@@H](O)[C@H](C)O3)[C@H](N(C)C)[C@H]2O)[C@@H](CC=O)C[C@@H](C)C(=O)/C=C/C(C)=C/[C@@H]1CO[C@@H]1O[C@H](C)[C@@H](O)[C@@H](OC)[C@H]1OC | inactive | –
39 | C(=C\c1ccncc1)/c1ccccc1 | inactive | –
40 | N#Cc1c(N(CC(=O)O)CC(=O)O)sc(C(=O)O)c1CC(=O)O | – | 0.0291% (inactive)
